Among the data in PubChem BioAssay (NCATS) are Potency and activity, negative = inhibition values, retold here.

Records with an inconclusive call do not appear. A call without a number means that no potency is given here. Activity calls are given as the source filed them. The call rests on the fitted dose curve; in most records, active means well fitted inhibition curve with a large enough effect; inconclusive means small, poorly fitted or top-dose-only effect; inactive means flat fitted curve, though single readings scatter.
Potency means the concentration at half of the fitted maximal effect.

For the assay, the system named is CP203. Description: qHTS profiling for inhibitors of Plasmodium falciparum proliferation (AID 504749). Further: nearly all actives have a fitted effect of over 60% in size. The settings on record: P. falciparum in erythrocytes, SYBR Green DNA, 72 h; series mostly up to 28.7 µM. An excerpt: NIH National Institute of Allergy and Infectious Diseases [NIAID] NIH Chemical Genomics Center [NCGC] MLPCN Grant: None Assay Provider: Xinzhuan Su, NIAID NCGC Assay Overview: Plasmodium falciparum is a virulent malarial parasite that kills 1-2 million people worldwide each year. Transmitted by mosquitoes, the sporozoite form of the parasite enters the blood stream to infect hepatocytes, where they become merozoites that infect red blood cells (erythrocytes). Within erythrocytes, merozoites begin a […] cycle of growth and division, after which the parasite is released to infect new red blood cells. Gametocytes, which form within erythrocytes as well, circulate in the bloodstream and are ingested by the mosquito, thereby completing the life cycle. To profile malarial isolates for differential chemical responses and to identify inhibitors of malarial growth, an assay that measures P. falciparum growth and replication within erythrocytes was employed. This assay uses a DNA binding fluorescent dye (SYBR Green) to detect parasite DNA following cell lysis. Because mature erythrocytes lack DNA, only Plasmodium-derived DNA is detected.
NCGC Assay Protocol Summary: The SYBR Green viability assay was adapted from a method described previously (Plouffe et al., 2008). For screening 3 ul culture medium was dispensed into 1536 well black clear bottom plates (Aurora Biotechnologies) using a Multidrop Combi (Thermo Fisher Scientific Inc.), 23 nL compounds in DMSO were added by a pin tool (Kalypsys), and 5 ul of erythrocytes infected with P. falciparum (0.3% parasitemia, 2.5% hematocrit final concentration) were added. The plates were incubated at 37 C in a humidified incubator in 5% CO2 for 72 h, and 2 ul lysis buffer (20 mM Tris HCl, 10 mM EDTA, 0.16% saponin, 1.6% triton X, 10X SYBR Green I supplied as 10,000X […] by Invitrogen) was added to each well. The plates were mixed for 25 sec with gentle shaking and incubated overnight at room temperature in the dark. The following morning, fluorescence intensity at 485(14) nm excitation and 535(25) nm emission wavelengths was measured on an EnVision (Perkin Elmer) plate reader. Plate reads were normalized relative to the control inhibitor (0.29 uM artemisinin) and vehicle (DMSO) wells present on each plate and then corrected by an algorithm using vehicle-only control plates at the beginning and end of the compound plate stack.
On the technique in general: In qHTS, concentration-response curves come from the screen itself.
Take `Nc1nc(N)nc(NC2CC2)n1`: the Potency result was “inactive”. On to `CN1C(=O)CC(=O)N(c2ccccc2)c2cc(Cl)ccc21`, for which the Potency entry was “inactive”. Regarding `Oc1ccc(Cl)cc1`, the Potency result was “inactive”. For the compound `CCC1(c2ccccc2)C(=O)N(COC)C(=O)N(COC)C1=O`, the Potency result is “inactive”. On to `O=C1CN=C(c2ccccc2)c2cc([N+](=O)[O-])ccc2N1`, for which the Potency result is “inactive”. With `NCCc1ccc(O)cc1`, the Potency result is “inactive”. On the same count and under the same terms, the same measure for `NNc1ccccc1`: “inactive”; for `O=c1oc2ccccc2c(O)c1Cc1c(O)c2ccccc2oc1=O`: “inactive”. `CCOC(=O)CC(SP(=S)(OC)OC)C(=O)OCC` (stereo not given): the Potency result was “inactive”. Take `CC(C)NC(C)C`: the Potency result was “inactive”. Regarding `O=C1Nc2ccc(Cl)cc2C(c2ccccc2)=NC1O` (stereo not given), the Potency result is “inactive”.

In the case of `COP(=S)(OC)Oc1ccc(S(=O)(=O)N(C)C)cc1`, the Potency result was “inactive”. For `CNC(C)(C)Cc1ccccc1`, the Potency result was “inactive”. With `CN1C[C@H](C(=O)N[C@]2(C)O[C@@]3(O)[C@@H]4CCCN4C(=O)[C@H](Cc4ccccc4)N3C2=O)C=C2c3cccc4[nH]cc(c34)C[C@H]21`, the Potency was 4.26 µM (active). The same measure, in the same setting: the same measure for `O=C1Nc2ccc(Cl)cc2C(c2ccccc2Cl)=NC1O` (stereo not given): “inactive”; for `O=P1(N(CCCl)CCCl)NCCCO1` (stereo not given): “inactive”; for `O=C1OC(c2ccc(O)c(S(=O)(=O)O)c2)(c2ccc(O)c(S(=O)(=O)O)c2)c2c(Br)c(Br)c(Br)c(Br)c21`: “inactive”. For `CN1C(=O)COc2c(C(=O)NC3CN4CCC3CC4)cc(Cl)cc21` (stereo not given), the Potency result is “inactive”.

Take `Nc1ccccc1C(=O)O`: the Potency entry was “inactive”. For the compound `CCCC(C)(COC(N)=O)COC(N)=O`, the Potency result is “inactive”. As for `COP(=S)(OC)SCN1C(=O)c2ccccc2C1=O`, the Potency result was “inactive”. Same read-out and setting: the same measure for `CN1CCC(O)(c2ccc(F)cc2)C(C(=O)c2ccc(F)cc2)C1` (stereo not given): “inactive”.

Consider `CCC(C)(C)c1ccc(O)cc1`, for which the Potency entry is “inactive”. Regarding `CC(C)=CC1C(C(=O)OCN2C(=O)C3=C(CCCC3)C2=O)C1(C)C` (stereo not given), the Potency result is “inactive”. `COc1c2c(cc3c1OCO3)CCN(C)C2`: the Potency entry was “inactive”. Same read-out and setting: the same measure for `CCCCCCC(=O)CCCCCC/C=C/C[C@@H](O)[C@H](O)[C@@](N)(CO)C(=O)O`: “inactive”; for `NC(=O)CS(=O)C(c1ccccc1)c1ccccc1` (stereo not given): “inactive”; for `COC1CC(=C(c2cccs2)c2cccs2)C[N+](C)(C)C1` (stereo not given): 12 µM (active). Consider `CCC1(CC)C(=O)C=CNC1=O`, for which the Potency entry is “inactive”. Turning to `O=c1[nH]oc2c1CCNC2`, the Potency entry was “inactive”.

Regarding `CN1C(=O)NC(=O)C(C)(C2=CCCCC2)C1=O` (stereo not given), the Potency result is “inactive”.

Turning to `C[C@]12CC[C@@H]3c4ccc(OC(=O)N(CCCl)CCCl)cc4CC[C@H]3[C@@H]1CC[C@@H]2O`, the Potency entry was “inactive”. For `CN1C(=O)C(O)N=C(c2ccccc2)c2cc(Cl)ccc21` (stereo not given), the Potency entry is “inactive”. With `C[C@]12CCC(=O)C=C1CC[C@@H]1[C@@H]2CC[C@]2(C)C(=O)CC[C@@H]12`, the Potency result was “inactive”. In the case of `Cc1nnc2n1-c1ccc(Cl)cc1C(c1ccccc1)=NC2`, the Potency result is “inactive”. As to `CCCCCCCCCC(=O)O[C@H]1CC[C@H]2[C@@H]3CCC4=CC(=O)CC[C@@H]4[C@H]3CC[C@]12C`, the Potency entry was “inactive”. `NC(=O)c1cc([N+](=O)[O-])cc([N+](=O)[O-])c1`: the Potency result is “inactive”. For `COC(=O)C(c1ccccc1)C1CCCCN1` (stereo not given), the Potency entry was “inactive”. As to `C=C(C)[C@H]1CN[C@H](C(=O)O)[C@H]1CC(=O)O`, the Potency result is “inactive”. As to `CCCCC/C=C\C/C=C\C/C=C\C/C=C\CCCC(=O)NCC(=O)O`, the activity, negative = inhibition was 6.81% [at 2.67 µM] (inactive).
